{"source": "paper PMC4336329", "about": "(PLoS ONE, 2015)", "note": "The campaign covered roughly 310,000 compounds. About 14,000 (4.5%) showed an effect of 50% or more. The effect is printed as a negative number. What follows is part of a selection rich in strong results, with near analogues and random picks from the rest.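 Note: peak tail current of the secondary pulse compared with the same well before compound.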", "data": [{"target": "human ether-à-go-go-related gene (hERG) potassium channel (human, UniProt Q12809)", "sequence (Q12809 whole entry, looked up)": "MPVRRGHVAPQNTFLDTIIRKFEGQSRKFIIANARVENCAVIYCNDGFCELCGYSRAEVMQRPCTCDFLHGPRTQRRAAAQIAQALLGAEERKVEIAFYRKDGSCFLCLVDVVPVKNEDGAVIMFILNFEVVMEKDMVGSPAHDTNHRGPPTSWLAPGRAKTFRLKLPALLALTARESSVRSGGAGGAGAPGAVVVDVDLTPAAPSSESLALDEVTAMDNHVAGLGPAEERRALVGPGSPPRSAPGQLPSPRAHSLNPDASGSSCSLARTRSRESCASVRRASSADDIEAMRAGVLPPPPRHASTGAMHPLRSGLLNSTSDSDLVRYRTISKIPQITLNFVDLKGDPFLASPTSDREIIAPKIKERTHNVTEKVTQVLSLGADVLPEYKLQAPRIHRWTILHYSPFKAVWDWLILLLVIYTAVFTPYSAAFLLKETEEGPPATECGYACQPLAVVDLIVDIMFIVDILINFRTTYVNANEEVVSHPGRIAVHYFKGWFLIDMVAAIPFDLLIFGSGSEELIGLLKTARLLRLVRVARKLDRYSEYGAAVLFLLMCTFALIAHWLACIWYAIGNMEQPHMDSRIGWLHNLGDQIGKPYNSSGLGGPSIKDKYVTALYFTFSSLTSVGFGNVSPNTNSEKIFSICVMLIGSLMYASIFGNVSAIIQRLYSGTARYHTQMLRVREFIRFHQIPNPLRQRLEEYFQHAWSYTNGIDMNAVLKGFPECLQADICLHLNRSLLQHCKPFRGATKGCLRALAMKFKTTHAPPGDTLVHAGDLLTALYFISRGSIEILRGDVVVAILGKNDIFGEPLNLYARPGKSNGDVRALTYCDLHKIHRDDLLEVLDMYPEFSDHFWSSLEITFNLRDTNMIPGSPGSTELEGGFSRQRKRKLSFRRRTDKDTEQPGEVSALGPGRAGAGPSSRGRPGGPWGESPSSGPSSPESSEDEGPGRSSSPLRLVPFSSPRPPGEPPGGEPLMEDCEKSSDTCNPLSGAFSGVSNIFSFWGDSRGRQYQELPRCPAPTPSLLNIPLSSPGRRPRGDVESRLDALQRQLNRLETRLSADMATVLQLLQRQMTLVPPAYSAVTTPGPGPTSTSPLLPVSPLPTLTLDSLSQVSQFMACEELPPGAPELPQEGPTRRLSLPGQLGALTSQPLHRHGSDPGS", "assay": "primary screen, population patch clamp on CHO cells stably expressing hERG; higher = less effect of the substance", "units": {"hERG current change (%, negative = inhibition) at 10uM": "%"}, "values": [{"smiles": "COc1ccccc1NC(=O)c1cc2c(=O)n(C)c3ccccc3c2n1C", "hERG current change (%, negative = inhibition) at 10uM": 1.19}, {"smiles": "COc1cccc(OCC(=O)N2CCC3(CC2)CC(=O)c2ccccc2O3)c1", "hERG current change (%, negative = inhibition) at 10uM": -55.8}, {"smiles": "CCCCC1=CC2=CC(=O)C(C)(OC(=O)CC)C(=O)C2=CN1CCCCO", "note": "(stereo not shown)", "hERG current change (%, negative = inhibition) at 10uM": 0.395}, {"smiles": "CC(C)(C)c1ccc(-c2nnc(SCC(=O)c3ccc4c(c3)OCCO4)o2)cc1", "hERG current change (%, negative = inhibition) at 10uM": 12.3}, {"smiles": "COC(=O)Cn1nc(-c2ccccc2)c2cc(Cl)ccc21", "hERG current change (%, negative = inhibition) at 10uM": -0.627}, {"smiles": "COCCNC(=O)c1ccccc1NS(=O)(=O)c1ccc(Br)s1", "hERG current change (%, negative = inhibition) at 10uM": 0.678}, {"smiles": "COC(=O)c1[nH]c2ccc(Br)cc2c1NC(=O)C(C)N1CCN(C2CCCCC2)CC1", "note": "(stereo not shown)", "hERG current change (%, negative = inhibition) at 10uM": -78.2}, {"smiles": "COc1cccc(C(=O)Nc2cc(=O)n(C)c(=O)n2C)c1OC", "hERG current change (%, negative = inhibition) at 10uM": 13.1}, {"smiles": "CCN(Cc1ccccc1)C(=O)CCc1nnc(CCCc2ccccc2)o1", "hERG current change (%, negative = inhibition) at 10uM": 21.1}, {"smiles": "O=C(CCS(=O)(=O)c1ccc2c(c1)NC(=O)CS2)NCCc1ccccc1", "hERG current change (%, negative = inhibition) at 10uM": 8.31}, {"smiles": "COc1cc(CCC(=O)N2CCN(c3ccccc3)CC2)cc(OC)c1OC", "hERG current change (%, negative = inhibition) at 10uM": -58.5}, {"smiles": "CCOc1ccc(C2=CSC3=NCCN23)cc1[N+](=O)[O-]", "hERG current change (%, negative = inhibition) at 10uM": -75.5}, {"smiles": "OC1=C(O)c2nc3ccccc3nc21", "hERG current change (%, negative = inhibition) at 10uM": -1.17}, {"smiles": "CCOC(=O)c1oc2ccccc2c1NC(=O)c1ccc(S(=O)(=O)N(C)C)cc1", "hERG current change (%, negative = inhibition) at 10uM": 13}, {"smiles": "CCCC(=O)Nc1cc(-c2nnc(OC)c3ccccc23)ccc1N1CCCCC1", "hERG current change (%, negative = inhibition) at 10uM": -36.3}, {"smiles": "CCCn1c(N)c(C(=O)CSc2n[nH]c(-c3ccc(C)cc3)n2)c(=O)[nH]c1=O", "hERG current change (%, negative = inhibition) at 10uM": 22.2}, {"smiles": "COc1ccccc1N1CCN(C2CCCN(C(=O)CC(F)(F)F)C2)CC1", "note": "(stereo not shown)", "hERG current change (%, negative = inhibition) at 10uM": 12.4}, {"smiles": "Cc1cccc(NC(=O)COc2cccc3c2CCN(Cc2ccccc2)C3=O)c1C", "hERG current change (%, negative = inhibition) at 10uM": -5.8}, {"smiles": "CCOC(=O)C1CCN(C(=O)c2sc3nc(-c4ccccc4)cn3c2C)CC1", "hERG current change (%, negative = inhibition) at 10uM": -41}, {"smiles": "COc1ccc(CNC(=O)c2cccc3c2C(=O)N(Cc2cccnc2)C3)cc1", "hERG current change (%, negative = inhibition) at 10uM": -38.6}, {"smiles": "CC(C)NC(=O)c1sc(=S)n2c1[nH]c(=O)c1ccc(C(=O)NCCc3ccc(Cl)cc3)cc12", "hERG current change (%, negative = inhibition) at 10uM": 14.1}, {"smiles": "CC(C)NS(=O)(=O)c1ccc(CCC(=O)Nc2ccc3c(c2)OCO3)cc1", "hERG current change (%, negative = inhibition) at 10uM": 1.66}, {"smiles": "O=C(O)c1cccc(CN2C(=O)CSC2=O)c1", "hERG current change (%, negative = inhibition) at 10uM": 19.4}, {"smiles": "Cn1nc(-c2ccccc2)c(CSc2ccccc2Cl)c1Cl", "hERG current change (%, negative = inhibition) at 10uM": 6.46}, {"smiles": "COc1cc(C(=O)NC(=S)NNC(=O)c2ccc3c(c2)OCO3)cc(OC)c1OC", "hERG current change (%, negative = inhibition) at 10uM": 8.08}, {"smiles": "Cc1ccc(-c2cc(-c3ccccc3Cl)c(C#N)c(N)n2)o1", "hERG current change (%, negative = inhibition) at 10uM": 3.05}, {"smiles": "CNCCCOc1ccc(Cl)cc1C(C)(C)C.O=C(O)C(=O)O", "hERG current change (%, negative = inhibition) at 10uM": -20.6}, {"smiles": "CC(C)(C)c1ccc(C(=O)N2CCN(Cc3ccccc3)CC2)cc1", "hERG current change (%, negative = inhibition) at 10uM": -3.08}, {"smiles": "COc1ccc(S(=O)(=O)Nc2ccc(-n3cnnn3)cc2)cc1[N+](=O)[O-]", "hERG current change (%, negative = inhibition) at 10uM": 0.00208}, {"smiles": "Cc1noc(/C=C/c2cccs2)c1S(=O)(=O)N1CCC(C(=O)NCCCN2CCCC(C)C2)CC1", "note": "(stereo not shown)", "hERG current change (%, negative = inhibition) at 10uM": -44.5}, {"smiles": "Cc1nn2c(NCCN3CCOCC3)c3c(nc2c1-c1ccccc1)CCCC3", "hERG current change (%, negative = inhibition) at 10uM": -76.5}, {"smiles": "O=C(CN1CCOCC1)Nc1c(Cl)cc(Cl)cc1Cl", "hERG current change (%, negative = inhibition) at 10uM": -2.17}, {"smiles": "Cc1ccc(C(=O)CC2(O)C(=O)N(CN3CCOCC3)c3ccccc32)cc1", "note": "(stereo not shown)", "hERG current change (%, negative = inhibition) at 10uM": -2.38}, {"smiles": "COc1ccc(NC(=O)C2CCN(S(=O)(=O)c3cccc4cccnc34)CC2)cc1OC", "hERG current change (%, negative = inhibition) at 10uM": 9.47}, {"smiles": "CC(=O)N1CCN(c2nc(-c3cccs3)nc3ccccc23)CC1", "hERG current change (%, negative = inhibition) at 10uM": -63.2}, {"smiles": "CC(CN1CCC(n2nccc2NC(=O)CCCc2ccccc2)CC1)c1ccccc1", "note": "(stereo not shown)", "hERG current change (%, negative = inhibition) at 10uM": -51.9}, {"smiles": "CSCC(=O)N1CCCC(N2CCN(c3cccc(C(F)(F)F)c3)CC2)C1", "note": "(stereo not shown)", "hERG current change (%, negative = inhibition) at 10uM": -48.1}, {"smiles": "Cc1ccc(S(=O)(=O)N2CCN(C(=O)C3CSC4(C)CCC(=O)N34)CC2)cc1C", "note": "(stereo not shown)", "hERG current change (%, negative = inhibition) at 10uM": -13.8}, {"smiles": "Cc1ccccc1-n1c(C)cc(/C=N/Nc2ccc([N+](=O)[O-])cn2)c1C", "hERG current change (%, negative = inhibition) at 10uM": 17.4}, {"smiles": "Cc1ccc(NC(=O)C(C)OC(=O)/C=C/c2ccccc2)cc1", "note": "(stereo not shown)", "hERG current change (%, negative = inhibition) at 10uM": 23}, {"smiles": "CN(CC(=O)Nc1ccc(F)cc1)C(=O)COc1ncnc2ccccc12", "hERG current change (%, negative = inhibition) at 10uM": -19.3}, {"smiles": "COC(=O)c1ccccc1NC(=O)CN1CCCCC1", "hERG current change (%, negative = inhibition) at 10uM": 9.99}, {"smiles": "COc1ccc(CCNC(=O)C(NS(=O)(=O)c2ccc3c(c2)CCN3C(C)=O)C(C)C)cc1OC", "note": "(stereo not shown)", "hERG current change (%, negative = inhibition) at 10uM": 25.1}, {"smiles": "Cc1ccc(C(=O)NCc2ccco2)cc1S(=O)(=O)N1CCCCC1", "hERG current change (%, negative = inhibition) at 10uM": -18.6}, {"smiles": "N#Cc1ccc(-c2ccc(OCC(O)CN3CCOCC3)cc2)cc1", "note": "(stereo not shown)", "hERG current change (%, negative = inhibition) at 10uM": -18.4}, {"smiles": "O=C(Nc1ccncc1)c1cc2ccccc2cc1O", "hERG current change (%, negative = inhibition) at 10uM": 5.89}, {"smiles": "O=C(CCCCn1c(=O)c2ccccc2n(Cc2ccccc2)c1=O)NC1CCN(Cc2ccccc2)CC1", "hERG current change (%, negative = inhibition) at 10uM": -67.9}, {"smiles": "CC12CN3CC(C)(CN(C1)C3c1cccnc1)C2=O", "note": "(stereo not shown)", "hERG current change (%, negative = inhibition) at 10uM": -0.24}, {"smiles": "C[C@@H]1CC=C[C@H]2[C@H]1C(=O)N(Cc1ccccc1)[C@H]2c1ccc2ccccc2c1", "hERG current change (%, negative = inhibition) at 10uM": 3.52}, {"smiles": "O=C(C1CCN(S(=O)(=O)c2cnc[nH]2)CC1)N1CCN(Cc2ccc3c(c2)OCO3)CC1", "hERG current change (%, negative = inhibition) at 10uM": 0.674}, {"smiles": "O=C1Oc2ccccc2C(=O)/C1=C/N1CCN(c2ccccc2F)CC1", "hERG current change (%, negative = inhibition) at 10uM": -0.353}, {"smiles": "COc1ccc(OCC(O)Cn2c(=N)n(CCN3CCOCC3)c3ccccc32)cc1.Cl", "note": "(stereo not shown)", "hERG current change (%, negative = inhibition) at 10uM": -34.7}, {"smiles": "COc1ccc(C(=O)N2CCN(C3CCC(c4ccccc4)CC3)CC2)cc1OC", "note": "(stereo not shown)", "hERG current change (%, negative = inhibition) at 10uM": -69.9}, {"smiles": "N#Cc1ccc(/C=N/NC(=O)c2cccc(S(=O)(=O)N3CCOCC3)c2)cc1", "hERG current change (%, negative = inhibition) at 10uM": 13.3}, {"smiles": "CCOc1ccc(Nc2nc3c(C)cccc3cc2C#N)cc1", "hERG current change (%, negative = inhibition) at 10uM": 4.76}]}]}
